# High-throughput results as filed in PubChem.
# A selection: hits, their analogues and other compounds. The true share with any hit is near 21%.
# Gal4-VP16 FLuc: Gal4-VP16 reporter inhibition counter-screen; Drosophila S2 Gal4-VP16 UAS-luciferase, luminescence, 20 h; Potency, µM (series often up to 53.6 µM), without a hit: at the highest dose activity, negative = inhibition, actives largely listed as inhibitors; 310,000 tested, 3.5% active;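 note: Gal4-VP16 expression switched on by copper sulfate through the metallothionein promoter; potency is the fitted concentration of half-maximal effect; nearly all actives have a fitted effect of over 50% in size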
# IL-1B inflam inh: inflammasome signaling inhibition, IL-1 beta readout. activity change, % at 57.5 µM. 360,000 tested, 4.7% active. THP-1 LPS/ATP IL-1B secretion, AlphaLISA, 16 h; stronger effect = lower value; in the data active = activity change below about -50%; inconclusive = mostly about -30% to -49%
#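 Secreted IL-1B measured by AlphaLISA bead assay after 16 h compound exposure of THP-1 cells; compounds (final up to 57.5 uM) added 1 h before LPS (250 ng/mL) and ATP (1.25 mM) stimulation; lower signal means less secretion.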
# TDP1 cell noCPT: qHTS for Inhibitors of human tyrosyl-DNA phosphodiesterase 1 (TDP1): qHTS in cells in absence of CPT. DT40 Tdp1-/- hTDP1 cells, no CPT, ATP luminescence, 48 h. Potency, µM (highest dose often 46.2 µM), without a hit: at the highest dose activity change, negative = growth inhibition, most hits filed as inhibitors. AID 686978, 2013. 420,000 tested, 15% active; note: potency is the fitted concentration of half-maximal effect; nearly all actives have a fitted effect of over 55% in size
#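 A cellular qHTS used chicken DT40 cells lacking endogenous Tdp1 but carrying stably transfected human TDP1. Compounds were applied without camptothecin, and cell growth kinetics were judged by ATP-dependent luminescence after ≥48 hr.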
# DT40 TDP1 CPT: DT40-hTDP1 cell growth loss with CPT | 420,000 tested, 12% active | Potency, µM (doses to about 46.2 µM), without a hit: at the top dose activity change, negative = growth inhibition, most hits filed as inhibitors | AID 686979 | chicken DT40 Tdp1-/-;hTDP1 cells + 20 nM CPT, ATP luminescence, 48 h; note: potency is the fitted concentration of half-maximal effect; nearly all actives have a fitted effect of over 55% in size
#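 Chicken DT40 Tdp1-/- cells complemented with human TDP1, 400 cells/well, exposed to compounds plus 20 nM camptothecin for at least 48 h at 37 C; viability read as ATP content by CellTiter-Glo luminescence.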
# ELG1 repair inh: blocks ELG1-dependent DNA repair in HEK293T cells; 330,000 tested, 2.3% active; Potency, µM (titrated, usually from 46.1 µM), for the others: at the highest dose activity change, negative = inhibition, actives largely listed as inhibitors; HEK293T ELG1-luciferase reporter, luminescence, 16 h; DNA damage induced by 5-fluorouridine; note: potency is the fitted concentration of half-maximal effect; nearly all actives have a fitted effect of over 55% in size
#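 Cells (2,000 per well) received 5-fluorouridine plus test compound or DMSO and were incubated 16 hr at 37 °C, 5% CO2. Luciferase activity was read by luminescence 30 min after ONE-Glo addition; signal suppression marked inhibition of damage-induced ELG1 function.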
# RORgamma inh: inhibitors of mouse ROR gamma transcriptional activity | 310,000 tested, 5.4% active | Potency, µM (titrated, usually from 53.6 µM), without a hit: at the highest dose activity change, negative = inhibition, actives largely listed as inhibitors | P51450 | Drosophila S2 Gal4-RORgamma UAS-luciferase reporter, 20 h; note: potency is the fitted concentration of half-maximal effect; nearly all actives have a fitted effect of over 60% in size
# Target sequence (P51450 whole entry, looked up, the tested form may be a part): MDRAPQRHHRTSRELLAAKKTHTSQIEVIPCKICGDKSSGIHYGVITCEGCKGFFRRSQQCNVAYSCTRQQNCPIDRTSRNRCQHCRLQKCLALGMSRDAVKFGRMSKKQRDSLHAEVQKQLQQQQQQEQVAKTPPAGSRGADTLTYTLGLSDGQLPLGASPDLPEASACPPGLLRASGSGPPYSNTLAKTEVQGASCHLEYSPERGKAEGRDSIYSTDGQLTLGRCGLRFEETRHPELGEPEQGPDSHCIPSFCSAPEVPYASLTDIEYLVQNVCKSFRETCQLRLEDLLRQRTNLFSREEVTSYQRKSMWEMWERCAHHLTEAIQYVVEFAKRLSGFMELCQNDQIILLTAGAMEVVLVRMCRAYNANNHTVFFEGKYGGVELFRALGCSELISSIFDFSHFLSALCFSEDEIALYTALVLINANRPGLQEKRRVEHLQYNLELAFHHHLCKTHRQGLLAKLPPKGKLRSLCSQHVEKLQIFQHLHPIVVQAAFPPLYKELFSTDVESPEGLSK
#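 Stable Schneider cell line, Gal4 DNA-binding domain fused to ROR gamma, UAS-luciferase. Cmpd 1 hr RT → CuSO4 700 uM final → 20 hr RT → luciferase reagent 10 min → luminescence.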
# Active calls of the source: *; i = inactive; u = inconclusive; x = no result given; [ ] = dose if it differs, or a comment. Unless noted, calls come from the whole dose curve; as a rule, active = well fitted curve in the direction sought with a large enough effect; inconclusive = small, poorly fitted or top-dose-only effect, or another doubt; inactive = no such curve, though single readings can be large; an effect the other way counts as inactive or inconclusive. % is set by controls: 0 for no effect and ±100 for the full control effect.
SMILES,Gal4-VP16 FLuc,IL-1B inflam inh,TDP1 cell noCPT,DT40 TDP1 CPT,ELG1 repair inh,RORgamma inh
COc1cccc(-n2c(=O)c3c4c(sc3n(Cc3ccccc3C#N)c2=O)CCCC4)c1,x,x,-14.5%,6.4%,x,x
Cc1ccccc1-c1cc(C(=O)NCc2cccc(Br)c2)n(CC2CC(c3cccnc3)=NO2)n1 (stereo not given),x,-24.0,18.4µM*,u,u,x
Cc1ccc(NC(=O)CCCN2C(=O)COc3ccc(C)cc32)c(C)c1,x,x,11.6µM*,u,x,x
C=C(C)COc1ccc(-c2nc(N)ncc2Oc2ccccc2OC)c(O)c1,-11.3%,-61.6*,u,u,-6.9%,16.7%
COc1cccc(CN2CCC2(C)C(=O)Nc2cccc(Oc3ccccc3)c2)c1OC (stereo not given),x,-20.9,20.6µM*,23.1µM*,x,x
NS(=O)(=O)c1ccc(CNC(=O)c2cc(-c3ccccc3)nc3ccccc23)cc1,-10.8%,4.8,-17.8%,-5.2%,-6.6%,17.3%
Cc1ccc(Cl)cc1Nc1nn2c(=O)c3ccc(C(=O)NC(C)c4ccccc4)cc3nc2s1 (stereo not given),x,x,3.26µM*,6.51µM*,x,x
CCOc1ccccc1NC(=O)CN1C(=O)CC(c2ccc(C)c(C)c2)=Nc2ccccc21,x,x,-14.4%,-6.4%,x,x
CC1CCN(CCOc2cccc(Br)c2)CC1,2.4%,-6.1,-26.2%,29.6%,6.2%,-0.2%
O=C(CCCn1c(=O)c2cccn2c2cccnc21)Nc1ccccc1Br,x,x,u,-14.1%,x,x
COc1ccc(C(=O)Nc2nc3c(s2)Cc2cc(OC)ccc2-3)cc1,35.5µM*,-53.0*,u,u,u,u
COc1ccc(-c2cccc(-c3cc(=O)oc4cc5c(cc34)OCO5)c2)cc1,0.2%,18.2,u,u,-28.6%,18.8%
CCc1ccc(Nc2n[n+](-c3ccccc3)c(-c3ccc(SC)cc3)s2)cc1,-0.7%,-15.7,6.51µM*,6.51µM*,-4.7%,8.0%
CCc1nc2ccc(C(=O)N(C)C(C)C)cn2c1N(CC)Cc1cccc(Br)c1,x,-7.8,14.6µM*,u,x,x
CC(=O)c1cccc(NC(=O)C(C)OC(=O)/C=C/c2cccs2)c1 (stereo not given),x,15.1,u,u,6.4%,x
CCCCCCCC#Cc1ccccc1C(NC(=O)OC)C(C(=O)OC)C(=O)OC (stereo not given),12.5%[10 µM],x,x,x,x,-4.5%[10 µM]
Cc1c(C(=O)NC(=S)Nc2ccc(NC(=O)c3cccs3)cc2)cccc1[N+](=O)[O-],x,13.8,13µM*,u,x,x
O=C(c1csnn1)N1CCC2(CCN(Cc3cc(C(F)(F)F)cc(C(F)(F)F)c3)CC2)CC1,2.3%,x,23.1µM*,u,x,-8.9%
Cc1ccccc1OCCSc1nc2ccc(NC(=O)c3cccs3)cc2s1,x,x,18.4µM*,23.1µM*,x,x
C=CCOc1ccccc1CN1CCC(CO)(CCOc2ccccc2)CC1,-10.7%,u,18.4µM*,u,1.5%,-6.9%
Cc1cccc(N2CCN(Cc3cn(C)nc3-c3ccccc3F)CC2)n1,-5.8%,0.0,2.59µM*,1.84µM*,-1.3%,-27.4%
N#Cc1ccccc1S(=O)(=O)N1CCN(CC(=O)Nc2ccnn2C2CCCC2)CC1,x,22.4,-14.6%,-0.7%,13.0%,x
S=C(Nc1ccc(Cl)c(Cl)c1)NC1CCCCC1,5.62µM*,-95.3*,18.4µM*,u,u,2.51µM*
CN(CC(=O)Nc1ccccc1Br)C(=O)CCc1nc2ccccc2c(=O)[nH]1,x,20.1,u,u,18.7%,x
C[C@H]1COc2cc(N(C)CCO)ccc2S(=O)(=O)N1,x,11.0,-0.8%,-1.1%,x,x
SMILES,Gal4-VP16 FLuc,IL-1B inflam inh,TDP1 cell noCPT,DT40 TDP1 CPT,ELG1 repair inh,RORgamma inh
COc1ccccc1CNc1cc(-c2c(C)noc2C)ncn1,9.6%,x,-10.0%,-2.7%,x,10.6%
COCC#Cc1ccc2c(c1)O[C@@H](CN(C)S(=O)(=O)c1cccc(F)c1)[C@@H](C)CN([C@H](C)CO)S2(=O)=O,x,-0.6,18.4µM*,u,x,x
CCCCC(=O)NNC(=S)NC(=O)c1ccc([N+](=O)[O-])cc1,11.2µM*,29.6,29.1µM*,u,u,2.51µM*
CC(/C=C/c1ccccc1)=N/NC(=O)c1cc([N+](=O)[O-])cc([N+](=O)[O-])c1,0.178µM*,0.0,5.17µM*,5.17µM*,-20.6%,0.178µM*
CCOCCCNC(=O)CN(c1cc([N+](=O)[O-])ccc1OC)S(C)(=O)=O,5.1%,-12.8,-10.2%,7.8%,1.2%,-5.5%
C/C(CCC(=O)OC[C@@H]1O[C@H](C#Cc2ccccc2)C=C[C@@H]1Oc1ccc(C)cc1)=N/O[C@@H](C)c1cn([C@H](CO)Cc2ccccc2)nn1,-3.1%[10 µM],x,x,x,x,-4.7%[10 µM]
NCCC[C@@H](CC(=O)N[C@@H]1CCCC[C@H]1C(=O)N[C@H](CC(=O)N[C@@H](CCC(=O)O)CC(=O)O)Cc1ccccc1)NC(=O)C[C@H](CO)NC(=O)[C@@H]1CCCC[C@H]1N,0.8%,x,x,x,x,7.8%
COc1ccccc1CNc1cc(C)ccc1C,-3.5%,13.8,-14.0%,-14.9%,-1.1%,-5.9%
O=C(COc1ccccc1)Nc1nc2ccccc2[nH]1,x,-4.6,16.4µM*,u,u,u
CC(=O)C1=CCC(c2ccc(Br)cc2)N(S(=O)(=O)c2ccc(C)cc2)C1 (stereo not given),x,-52.0*,u,18.4µM*,x,x
CN(C)c1oc(-c2ccccc2)nc1C#N,0.0%,-13.0,-15.2%,-0.7%,3.2%,9.7%
CN(C)Cc1ccccc1-c1cncnc1Nc1ccncc1,2.8%,x,-17.3%,-6.1%,x,15.6%
CCCCn1c2ccc(C)cc2c2nnc(SCCN3CCCCC3)nc21,0.3%,-78.4*,20.6µM*,u,10.7%,-35.3%
O=C(CSc1nnc(Cn2nnc3ccccc32)o1)Nc1ccc(Cl)cc1,-1.4%,7.2,-7.1%,-1.1%,-8.0%,1.7%
O=C(C[n+]1cccc(Br)c1)c1ccc2ccccc2c1,x,x,-98.8%,-107.2%,x,x
Cc1ccc(Cl)cc1Nc1nn2c(=O)c3ccc(C(=O)Nc4ccc(F)cc4)cc3nc2s1,x,x,2.31µM*,3.66µM*,x,x
COc1ccc(C(=O)N(Cc2cc(OC)c(OC)c(OC)c2)C2CCS(=O)(=O)C2)cc1Cl (stereo not given),x,x,-12.9%,-11.0%,x,x
CCOc1ccc(S(=O)(=O)NC(Cc2cnc[nH]2)C(=O)O)cc1 (stereo not given),9.8%,4.1,1.7%,0.9%,12.4%,12.0%
CC(=O)SC1CC(=O)N(c2ccc(C(C)(C)C)cc2)C1=O (stereo not given),u,-4.3,8.2µM*,3.26µM*,-0.1%,7.08µM*
COC(=O)[C@H]1C[C@H]2[C@@H]3CC[C@H]4C[C@@H](OC)CC[C@]4(C)[C@H]3CC[C@]2(C)[C@@]2(CCCO2)O1,x,-3.9,16.4µM*,u,-4.3%,x
Cc1csc(NC(=O)c2cc3c(s2)-c2ccccc2OC3)n1,-17.6%,32.5,-29.4%,-13.0%,u,40.9%
COc1cccc(-c2cnc(C(O)c3ccc(C(C)(C)C)cc3)[nH]2)c1 (stereo not given),x,-26.5,18.4µM*,u,x,x
